From the supplement of paper PMC6555819

Experiments:
Test in all cases: PBM binding z-score (relative to random genomic background probes); higher = stronger binding; sequences stand for … in GC…GCGATTGACAGCGTAGAATGAAGG
[1] = test system: PPARg:RXRa DBDmut IVT, anti-RXR (DBD mutation: RXRa K156A/R161A, NR concentration 270 nM, RXRa partner concentration 90 nM)
Method in brief: (§1)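 The probes on custom Agilent 4×180K protein-binding microarrays were double-stranded, with 34-nt variable regions bearing direct-repeat seeds, single-nucleotide variants, half-site ablations and random human genomic background sequences. Incubation lasted 1 h with ligand-free nuclear receptor dimers in PBS pH 7.4, 2% milk, 0.02% Triton X-100, 1 mM DTT, 0.2 mg/mL BSA and 0.4 mg/ml salmon testes DNA. Antibodies against each partner (one per run) detected bound dimers, and fluorescence scans were regression-normalized. Binding z-scores take the random background probes as reference.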

[2] = test system: PPARg:RXRa IVT, anti-PPARg (NR concentration 270 nM, RXRa partner concentration 90 nM)
Method in brief: as §1

[3] = test system: PPARg DBDmut:RXRa IVT, anti-PPARg (DBD mutation: PPARg1 K132A/R137A, NR concentration 270 nM, RXRa partner concentration 90 nM)
Method in brief: as §1

[4] = test system: PPARg DBDmut IVT, anti-PPARg (DBD mutation: PPARg1 K132A/R137A, NR concentration 270 nM)
Method in brief: as §1

[5] = test system: PPARg homodimer (NR concentration 180 nM)
Method in brief: as §1

[6] = test system: PXR:RXRa (NR concentration 270 nM, RXRa partner concentration 90 nM)
Method in brief: as §1

[7] = test system: PXR homodimer (NR concentration 270 nM)
Method in brief: as §1

[8] = test system: RARa:RXR (NR concentration 270 nM, RXRa partner concentration 90 nM)
Method in brief: as §1

[9] = test system: RARa homodimer (NR concentration 270 nM)
Method in brief: as §1

[10] = test system: RARb:RXRa (NR concentration 270 nM, RXRa partner concentration 90 nM)
Method in brief: as §1

| Sequence | PBM binding z-score [1] | PBM binding z-score [2] | PBM binding z-score [3] | PBM binding z-score [4] | PBM binding z-score [5] | PBM binding z-score [6] | PBM binding z-score [7] | PBM binding z-score [8] | PBM binding z-score [9] | PBM binding z-score [10] |
| --- | --- | --- | --- | --- | --- | --- | --- | --- | --- | --- |
| CCTTACGGGTCAGTCCAGGTTATAGCATCGGAGT | 1.7 | 2.05 | -0.331 | -0.72 | 1.36 | 4.25 | 0.276 | 2.69 | 0.405 | 3.31 |
| TGAATGAGGTTAAAGATCAGGGAGCGTGGCGTCG | 2.38 | 3.63 | 0.471 | -0.164 | 0.404 | 1.83 | -0.192 | 2.89 | -0.32 | 1.78 |
| CCGACTGGGGCAAGGTTACCATAACGCACAGCCA | 3.29 | 3.67 | -0.449 | -0.891 | 0.674 | 0.267 | -0.266 | 0.99 | 0.394 | 1.75 |
| GGAACGAGGGCAAGGTTGATAGCATCTGTCGACG | 3.31 | 3.93 | 0.295 | -0.611 | 0.79 | 0.705 | -0.0103 | 0.822 | 0.206 | 2.52 |
| TTACCAAGGTGAAAGGTCGTAGATGCACGCCTTG | 2.23 | 5.05 | 1.07 | 0.00894 | 2.17 | 4.04 | 0.0928 | 5.82 | -0.336 | 3.31 |
| GGAATGAGGGCATTCGAGTTGATAGCATGGCGAT | 4.4 | 3.1 | 1.13 | -0.209 | 0.811 | 4.13 | 1.54 | 1.44 | -0.137 | 1.72 |
| ACCGAAAGGTCGAAGGTGAGTATACCCACCCGAA | 0.582 | 2.06 | 0.374 | 0.174 | 0.885 | 3.14 | 0.0236 | 4.6 | 0.157 | 3.84 |
| CCGTCTGGGGCAAGGTTACCATAACGCACAGCCA | 1.75 | 2.43 | -0.591 | -1.54 | 0.46 | 0.036 | -0.461 | 0.632 | 0.0974 | 1.72 |
| ATCTCTAGGTAAGACTCAGTTCACTGAAGAACGC | 1.88 | 1.2 | 0.951 | 1.23 | 0.997 | 1.71 | 1.12 | 1.01 | 0.789 | 0.577 |
| GGAACGAGGGCAAAGTTGATAGTATCTGTCGACG | 3.79 | 4.43 | 0.556 | -0.544 | 0.557 | 1.12 | 0.156 | 1.66 | -0.123 | 2.22 |
| GATACAGGGCCAAGGCCAGAGTACGCGTATTGAT | -0.255 | -0.178 | -0.899 | -1.53 | -0.373 | -0.55 | -0.406 | -0.762 | -0.587 | 0.946 |
| CAAACTAGGTCAAGAGGTCAACGTCCGCTTCCCG | 8.45 | 8.58 | 3.13 | 2.14 | 8.6 | 6.18 | 1.76 | 7.72 | 4.74 | 5.47 |
